# Bioassay records: PubChem BioAssay, National Center for Advancing Translational Sciences (NCATS)
# Menin-MLL FL inh = qHTS Assay for Inhibitors Targeting the Menin-MLL Interaction in MLL Related Leukemias: Competition With Fluorescein Labeled MLL-derived Peptide | AID 1766, 2009 | 290,000 tested, under 10 active | FP activity change, % at 61.4 µM | Fluorescence polarization, fluorescein-MLL peptide displacement from menin; active = well fitted curve in the direction sought with a large enough effect in the polarisation, not every such curve was filed as active; inconclusive = small, poorly fitted or top-dose-only effect, or effect the other way, or a change in a side signal; inactive = no such curve, though single readings can be large or run the other way; the % refers to the polarisation; also: % of control where 0% means no effect
# Menin-MLL TR inh = qHTS Assay for Inhibitors Targeting the Menin-MLL Interaction in MLL Related Leukemias: Competition With Texas Red Labeled MLL-derived Mutant Peptide; O00255; Menin + Texas Red MLL mutant peptide, fluorescence polarization; Potency, µM (series often up to 61.6 µM), inactives show top-dose FP activity change, negative = inhibition, actives largely listed as inhibitors; 0.23% of 270,000 active; AID 1768, 2009; active = well fitted inhibition curve with a large enough effect in the polarisation, with a control signal flat, not every such curve was filed as active; inconclusive = small, poorly fitted or top-dose-only effect, or effect the other way, or a change in a side signal; inactive = no such curve, though single readings can be large or run the other way; the % refers to the polarisation; also: potency is read from the fitted curve at half-maximal effect; % of control where 0% means no effect
# ClpP mod = qHTS Assay for Activators of ClpP | ATP-dependent Clp protease proteolytic subunit (Bacillus subtilis (strain 168)), P80244 | purified B. subtilis ClpP, FRET peptide cleavage, 20 min | Potency, µM (top dose mostly 57.5 µM), for the others: top-dose activity change, negative = active | 1.9% of 340,000 active; active = well fitted falling curve with a large enough effect; inconclusive = small, poorly fitted or top-dose-only effect; inactive = no such curve, though single readings can be large or run the other way; also: potency is read from the fitted curve at half-maximal effect; the source files actives as falling curves though it sought activators and does not explain the sign; nearly all actives have a fitted effect of over 65% in size
# Target sequence (P80244 whole entry, looked up): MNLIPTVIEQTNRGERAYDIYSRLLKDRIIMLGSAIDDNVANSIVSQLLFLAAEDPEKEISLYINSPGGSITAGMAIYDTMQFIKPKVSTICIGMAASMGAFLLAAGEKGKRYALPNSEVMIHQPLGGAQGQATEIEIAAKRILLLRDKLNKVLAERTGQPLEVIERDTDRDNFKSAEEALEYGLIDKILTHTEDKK
#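 Purified B. subtilis ClpP, 10 microg/mL final in Tris/HCl pH8 with KCl, BSA, glycerol and Tween-20, cleaved an Abz/nitrotyrosine-quenched decapeptide. Fluorescence (ex 320, em 430) was read at 0 and 20 min at room temperature. Delta was normalized to 5.8 microM ADEP and DMSO/no-enzyme controls.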
# p53 reactivator = qHTS assay for re-activators of p53 using a Luc reporter; H1299 p53-A138V BP100-luciferase reporter, luminescence, 24 h; Potency, µM (titrated, usually from 92.2 µM), for the others: top-dose activity change, positive = activation, most hits filed as activators; 0.063% of 320,000 active; AID 504706, 2011; active = well fitted activation curve with a large enough effect; inconclusive = small, poorly fitted or top-dose-only effect; inactive = no such curve, though single readings can be large or run the other way; also: potency is read from the fitted curve at half-maximal effect; % of control where 0% means no effect; nearly all actives have a fitted effect of over 45% in size
#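 p53-null H1299 cells stably carrying temperature-sensitive p53-A138V and a BP100-luciferase reporter were pinned with compounds (4-point, 1:5 series) and held 24 hrs at 37 deg C. Luminescence was read 10 min after detection reagent.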
# CXXC DNA block = qHTS Fluorescence Polarization Assay for Inhibitors of MLL CXXC domain - DNA interaction; MLL-CXXC / FITC-HOXA9 DNA fluorescence polarization; Potency, µM (series often up to 115 µM), for the others: at the top dose activity change, negative = inhibition, most hits filed as inhibitors; 0.037% of 290,000 active; AID 2662, 2010; active = well fitted inhibition curve with a large enough effect in the polarisation, with a control signal flat, not every such curve was filed as active; inconclusive = small, poorly fitted or top-dose-only effect, or effect the other way, or a change in a side signal; inactive = no such curve, though single readings can be large or run the other way; the % refers to the polarisation; also: potency is read from the fitted curve at half-maximal effect
#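 Steps: dispense CXXC domain solution (7 uM) → pin compounds or unlabeled HOX-A9 DNA control → 5 min ambient → add FLSN-HOX-A9 solution (50 nM) → spin → 30 min ambient → fluorescence polarization. Tris pH 7.5/NaCl/DTT/BSA buffer.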
# * marks the source's active call; other numbers are inactive results; ? = inconclusive; · = not tested or not shown; [ ] = another dose, or the depositor's remark. The sample as a whole holds a higher share of hits than the screen did.
SMILES,Menin-MLL FL inh,Menin-MLL TR inh,ClpP mod,p53 reactivator,CXXC DNA block
COc1ccccc1-c1c(C#N)c(N)nc2c1CCc1ccccc1-2,2,?,1.8µM*,-10%,-2%
Cc1cc(C)n2c(-c3ccccc3Cl)nnc2n1,0,-9%,28µM*,-6%,9%
CCOC(=O)c1cc(=O)n2c(nc3ccccc32)[nH]1,·,·,4%,12%,·
CC1=C(C(=O)N2CCOCC2)C(c2ccccc2F)C2=C(CCCC2=O)N1 (stereo not given),6,1%,25µM*,-3%,0%
Nc1ccc(N(c2ccccc2)c2ccc(N)cc2)cc1,-9,-29%,35µM*,-2%,-2%
COc1cccc(NC(=O)CN(C)C(C)C(=O)Nc2cc([N+](=O)[O-])ccc2Cl)c1 (stereo not given),-6,?,32µM*,3%,-3%
COc1cc(Cl)c(NC(=O)CN(C)S(=O)(=O)c2ccc3c(c2)CCCC(=O)N3)c(OC)c1,·,·,1%,·,·
O=c1oc(-c2cccs2)nc2ccc(Br)cc12,5,?,28µM*,-3%,0%
Cc1ccc(C2Nc3ccccc3C(=O)N2Cc2ccco2)cc1 (stereo not given),-2,-19%,25µM*,1%,-4%
Cc1ccc2c(CN3CCN(S(=O)(=O)c4ccc(Cl)cc4)CC3)cc(=O)oc2c1C,·,·,14µM*,1%,·
O=C(O)c1cccc(-n2cnc3cccnc32)c1,·,·,-1%,·,·
O=C(COc1ccc(Br)cc1)Nc1ccc(C(=O)OC2CCCCC2)cc1,·,·,-1%,·,·
CCCCCn1c(=O)c(Cc2ccccc2)c(O)c2ccccc21,2,16%,14µM*,0%,-4%
CCc1ccc(NC(=O)c2ccc3c(c2)c(C)c(C)n3Cc2ccccc2)cc1,·,·,22µM*,·,·
N#Cc1nc(-c2ccccc2Cl)oc1N1CCCCC1,0,-5%,10µM*,16%,-9%
COc1cccc(NCc2nnc(SC(C(=O)N(C)C)c3ccccc3)n2C2CCCCC2)c1 (stereo not given),·,·,0%,·,·
Nc1ccc(Cc2ccc(C=O)cc2)cc1,·,·,0%,·,·
CCO/C=N/c1c(C#N)c2c(c(=S)n1C)COC(C)(C)C2,4,-21%,3.5µM*,4%,4%
COc1ccc(-c2cc(C(=O)NCCc3ccccc3)c3c(-c4ccccc4)[nH]nc3n2)cc1,·,·,13µM*,·,·
COCc1cc(C)nc(OCC(=O)N/N=C/c2cccc(OC)c2)c1C#N,2,2%,28µM*,-27%,-7%
NCCCC[C@H](NC(=O)[C@H](CCCN=C(N)N)NC(=O)[C@H](CO)NC(=O)[C@H](CCCN=C(N)N)NC(=O)[C@@H](N)Cc1ccc(O)cc1)C(=O)N[C@@H](Cc1ccc(O)cc1)C(=O)N[C@@H](CO)C(=O)N[C@@H](CO)C(=O)N[C@@H](Cc1c[nH]c2ccccc12)C(=O)N[C@@H](Cc1ccc(O)cc1)C(=O)O,-16,-21%,·,·,·
COc1ccc(CN=C2NN=C(c3ccc(Cl)cc3)CS2)cc1,2,2%,·,9%,8%
CCOC(=O)C1CCN(C(=O)c2cccs2)CC1,1,8%,-2%,-1%,-3%
CN(C)c1ccc(/C=C/N2C=CCc3c2ccc2ccccc32)cc1,·,·,-7%,·,·
COCCn1c(=N)c(C(=O)NCc2ccco2)cc2c(=O)n3ccccc3nc21,-2,14%,28µM*,-1%,2%
SMILES,Menin-MLL FL inh,Menin-MLL TR inh,ClpP mod,p53 reactivator,CXXC DNA block
CCN1CCN(c2cc(C(C)C)nc3c(-c4ccccc4)c(C)nn23)CC1,6,·,·,-4%,-12%
N#CCSc1n[nH]c2nc3c(c(=O)n12)C1(CCCC1)Cc1ccccc1-3,1,?,16µM*,-2%,-7%
COc1ccc(-n2nc(C(=O)N3CCN(c4cccc(C(F)(F)F)c4)CC3)c3c4ccccc4n(C)c3c2=O)cc1Cl,·,·,-1%,·,·
COC(=O)c1cc2nc(-c3ccc(OC)c(OC)c3)cc(C(F)(F)F)n2n1,19,-3%,3.2µM*,2%,8%
CCc1ccc(S(=O)(=O)c2cn(CC)c3cc(N4CCCCC4)c(F)cc3c2=O)cc1,·,·,25µM*,·,·
CCc1cccc(C)c1Nc1c(-c2ccc(SC)cc2)nc2sccn12,·,·,-4%,·,·
O=C1Cc2cccc3cccc1c23,4,0%,22µM*,4%,2%
CCOc1cc(CNC(=O)Cn2c(-c3cccs3)cc3cc(F)ccc32)ccc1OC,·,·,25µM*,·,·
C[C@@H]1CC2[C@@H]3C[C@H](F)C4=CC(=O)C(Cl)=C[C@]4(C)[C@@]3(F)[C@H](O)C[C@]2(C)[C@@]1(O)C(=O)CO (stereo not given in full),-4,5%,·,·,1%
NC(=O)C1(Nc2ccc(C(=O)O)cc2)CCCC1,·,·,11µM*,·,·
CCOC(=O)c1c(C)[nH]c(C)c1S(=O)(=O)NCC(=O)Nc1ccc(C)c(N(C)C)c1,·,·,0%,·,·
O=C(C[n+]1ccncc1)c1ccc2ccccc2c1,·,·,7%,·,·
COc1ccc(OCc2nc(N)nc(Nc3ccccc3)n2)cc1,-3,10%,-2%,5%,0%
COc1ccc(C)cc1NC(=O)COC(=O)c1ccccc1SCC(=O)N1CCCC1,·,·,28µM*,1%,·
COC(=O)c1nn(-c2ccc3c(c2)OCO3)cc1O,0,8%,32µM*,18%,5%
CCCCCCC[n+]1c(/C=C/c2ccc(N(C)C)cc2)sc2ccccc21,·,·,2%,·,·
COc1ccc(-c2nnc(-c3cccs3)o2)cc1OC,1,-14%,32µM*,?,-3%
Cc1ccc(-c2cc(C(=O)N(C)CC(=O)Nc3ccccc3Br)c3ccccc3n2)o1,·,·,25µM*,-3%,·
Cc1cccn2c(=O)c(C(=O)NC3CCCCC3C)c(O)nc12 (stereo not given),·,·,28µM*,-1%,·
CC#CCN1c2ccccc2[C@]23C[C@@H](C(=O)OC)N(C(=O)c4cccs4)C2=NC(C(=O)OC)=C(C(=O)OC)[C@H]13,-3[11.7 µM],-5%[11.7 µM],·,·,·
Nc1ccc2c(c1)C/C(=C/c1ccco1)C2=O,?,?,14µM*,?,0%
Cc1cccc(NC(=O)c2ccoc2C)n1,4,6%,28µM*,?,3%
COc1ccc([N+](=O)[O-])cc1NC(=O)CSc1nc(C)c(C)c(C)n1,1,-1%,-5%,-2%,-2%
COc1ccc(OC)c(CNC(=O)c2ccc3c(c2)c(C)c(C)n3Cc2ccc(Cl)cc2)c1,·,·,32µM*,·,·
CCOC(=O)c1cc2ccc3ccccc3c2s1,3,26%,?,25µM*,-8%
COc1ccc(C(=O)Cn2cnc3ccccc3c2=O)cc1,11,10%,·,?,-3%
CN(C)c1ccc(-c2cc(C3C4C=CCCC4(C)C(=O)N3Cc3ccccc3)ccc2F)cc1 (stereo not given),0,-20%,·,·,·
CCOc1ccc2oc(C(=O)OCC(=O)N3CCCC(C)C3)c(C)c2c1 (stereo not given),·,·,28µM*,4%,·
N#Cc1cccc(S(=O)(=O)N2CCN(S(=O)(=O)c3ccc4c(c3)OCCO4)CC2)c1,·,·,-4%,·,·
O=C(Cc1ccc(Oc2ccccc2)cc1)NO,·,·,3%,·,·
